Test results as given in PubChem BioAssay AID504725 (Broad Institute, 2011).
Potency and affinity values are given separately. Calls of active or inactive are those of the source. How the calls were made is not given here.

biological target: KSHV LANA C-terminal domain (residues 932-1162) binding to LBS DNA (UniProt O40947); test: inhibitors of C-LANA binding to LBS DNA, dose response, biochemical, fluorescence polarization, cherry-picked samples (AID 504725); conditions: MBP-C-LANA / FAM-LBS DNA fluorescence polarization, percent change from plate compound-well median; series mostly up to 35 µM

outcome, inactive:
NNc1nc2sc3c(c2c(=O)n1C1CCCCC1)CCN(Cc1ccccc1)C3
O=c1[nH]nc(CSCc2ccccc2Cl)[nH]1
CN1CCN(CCCNC(=O)c2cc3c(-c4ccc(Cl)cc4)nn(C)c3s2)CC1
O=C(CCN1C(=O)/C(=C/c2ccco2)SC1=S)Nc1ccc(C(=O)O)c(O)c1
CC1=[N+](C)N(c2ccccc2)C(=O)C1N=C/C=C/c1ccccc1 (stereo not drawn)
Cc1ccc2c(c1)nnn2C1CCN(C(=O)c2cccs2)CC1
COc1ccc(C(=O)c2ccsc2N)cc1
CN(C)C(=O)c1ccc(NC(=O)COC(=O)C2(c3ccccc3)CCCC2)cc1
Cc1sc2nnn(CC(=O)N3CCN(C(=O)c4ccco4)CC3)c(=O)c2c1C
COc1cc(SC)ccc1C(=O)Nc1nc(C)cs1
CC(C)=C[C@@H]1C[C@H](C)[C@H]2CC[C@H](C)c3c(O[C@@H]4O[C@@H](C)[C@@H](O)[C@@H](O)[C@@H]4O)c(O)c(C)c1c32
O=c1oc2ccccc2nc1/C=C(\O)c1ccc(Br)cc1
COc1ccccc1CNC(=O)C(=O)NCC1CCCN1S(=O)(=O)c1cccs1 (stereo not drawn)
CCOC(=O)c1cnc(SC)nc1Sc1ccc(Cl)cc1Cl
CCn1c(CN2CCCCC2)nc2cc(S(=O)(=O)N3CCCCC3)ccc21
O=C(c1coc(=O)c(Br)c1)N1CCCc2ccccc21
CCOC(=O)[C@H]1[C@H]2COc3cc(OC)ccc3[C@@H]2N2C(=O)CN(Cc3ccc(OC)cc3)C(=O)[C@@]12C
COC(=O)c1cccc(COC(=O)c2ccccc2NC(=O)c2ccco2)c1
COc1ccc(N=Nc2nc3ccc(Br)cc3n2C)cc1
CCOC(=O)c1ccccc1Nc1cc(C)nc2nc(C)nn12
O=C(O)c1cccc(-n2cccc2/C=C/[N+](=O)[O-])c1
CCN(Cc1ccccc1)C(=O)c1cccc(S(=O)(=O)N2CCN(Cc3ccccc3)CC2)c1
Cc1cc(NC(=O)CSc2nnc(COc3cccc(C)c3C)n2C)no1
O=[N+]([O-])c1cc(-n2cnnn2)ccc1N1CCC(Cc2ccccc2)CC1
COc1ccc(C(=O)OCC(=O)NC2CC2)cc1S(=O)(=O)Nc1ccc(C)cc1
CC1CC(C)CN(C(=O)c2ccc3ncsc3c2)C1 (stereo not drawn)
Nc1ccc2c(O)cc(S(=O)(=O)O)cc2c1
CCN(CC(=O)NCc1cccs1)C(=O)c1ccc(S(=O)(=O)Nc2ccccc2C)cc1
Cc1ccc(/C=C/S(=O)(=O)N2CCC(C(=O)O)CC2)cc1
CC(Sc1nc(-c2ccco2)nc2c1c(=O)n(C)c(=O)n2C)C(=O)O (stereo not drawn)
CCCCn1nc(CC(=O)O)c2ccccc2c1=O
COc1c2c(nc3occc13)C(CCC(C)(C)O)(OC)C(O)CC2 (stereo not drawn)
COC(=O)C1=C(N)OC2=C(C(=O)CCC2)C1c1cccs1 (stereo not drawn)
O=C(CN1CCN(C(=O)CNC(=O)c2ccc3c(c2)OCO3)CC1)Nc1ccc(F)cc1
COc1ccc(-c2csc(NC(=O)CSc3nc(C)nc4sc(C(=O)O)c(C)c34)n2)cc1
O=C(O)c1ccccc1NC(=O)c1cc(-c2ccccc2)nc2ccccc12
CCCN(CCC)C(=O)C1c2ccccc2Oc2ccccc21
O=[N+]([O-])c1cccc(CSc2nc3ccccc3[nH]2)c1
